Measured values as given in PubChem BioAssay (NCATS).
Inconclusive results are not listed. Calls of active or inactive are those of the source. Unless noted, the call rests on the fitted dose curve; in most records, active means well fitted curve in the direction sought with a large enough effect; inconclusive means small, poorly fitted or top-dose-only effect, or another doubt; inactive means no such curve, though single readings can be large; an effect the other way counts as inactive or inconclusive.

Key:
[1] = target: Glucocorticoid receptor (Homo sapiens) (UniProt P04150); assay: GR-GFP Redistribution (AID 450;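 active means compounds whose dose series gives a full or clear partial fitted curve of increased nuclear translocation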; further: potency means the concentration at half of the fitted maximal effect); settings: U2OS GR-GFP nuclear translocation, laser cytometry, 2 h
Sequence of Glucocorticoid receptor (Homo sapiens) (P04150 whole entry, looked up, the tested form may be a part): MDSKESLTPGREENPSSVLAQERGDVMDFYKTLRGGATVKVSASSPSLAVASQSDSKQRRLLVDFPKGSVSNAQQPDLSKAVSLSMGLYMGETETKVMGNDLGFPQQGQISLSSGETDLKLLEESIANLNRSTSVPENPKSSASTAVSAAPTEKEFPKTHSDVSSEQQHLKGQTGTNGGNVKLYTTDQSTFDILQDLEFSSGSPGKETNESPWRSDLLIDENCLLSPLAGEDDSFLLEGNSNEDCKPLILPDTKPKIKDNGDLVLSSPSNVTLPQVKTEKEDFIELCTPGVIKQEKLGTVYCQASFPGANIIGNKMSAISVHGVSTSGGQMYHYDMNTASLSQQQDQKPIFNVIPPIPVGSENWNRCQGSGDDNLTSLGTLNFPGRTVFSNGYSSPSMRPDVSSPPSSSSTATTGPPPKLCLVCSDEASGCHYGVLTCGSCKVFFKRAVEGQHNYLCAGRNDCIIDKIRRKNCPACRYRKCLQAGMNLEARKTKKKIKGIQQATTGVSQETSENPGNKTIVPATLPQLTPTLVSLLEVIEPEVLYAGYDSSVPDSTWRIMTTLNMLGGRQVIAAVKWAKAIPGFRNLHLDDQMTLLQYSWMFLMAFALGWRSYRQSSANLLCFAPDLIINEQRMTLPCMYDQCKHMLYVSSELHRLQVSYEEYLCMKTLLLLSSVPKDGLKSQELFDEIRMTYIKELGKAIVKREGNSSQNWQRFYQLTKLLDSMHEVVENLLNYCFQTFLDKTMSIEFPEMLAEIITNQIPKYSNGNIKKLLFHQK

[2] = target: Glucocorticoid receptor (Homo sapiens) (UniProt P04150); assay: GR-EFC Redistribution (AID 451; calls by dose curve; further: potency means the concentration at half of the fitted maximal effect); settings: CHO-K1 GR-EFC translocation, beta-gal luminescence, 2 h
Summary of the method: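 Translocation of GR-ED fusion to nuclear EA restores b-gal, read by luminescence after 1 h room-temperature detection. Engineered CHO-K1 biosensor cells, 1,000/well, exposed 2 h at 37 C to titrations up to 46 uM final.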

[3] = target: Mitogen-activated protein kinase 10 (Mus musculus) (UniProt Q61831); assay: JNK3 AlphaScreen Assay (AID 530; active means well fitted curve in either direction with a large enough effect, not every such curve was filed as active;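 further: kinase came from lysate of stimulated human HepG2 cells; signal reports phosphorylation of biotinylated GST-cJun 1-79 at Ser73 with 10 µM ATP; on the % scale 0 is the no-effect control and ±100 the full control effect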)
Summary of the method: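 Room-temperature AlphaScreen kinase assay; pre-activated HepG2 lysate as JNK3 source, biotin-GST-cJun(1-79) substrate, 10 uM ATP, compound 15 min preincubation.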

[4] = target: 3',5'-cyclic-AMP phosphodiesterase 4B (Homo sapiens) (UniProt Q07343); assay: qHTS Assay for Inhibitors of PDE-IV (AID 607; active means well fitted activation curve with a large enough effect in the main read-out, with a control signal flat, not every such curve was filed as active; further: % of control where 0% means no effect)
Sequence of 3',5'-cyclic-AMP phosphodiesterase 4B (Homo sapiens) (Q07343 whole entry, looked up): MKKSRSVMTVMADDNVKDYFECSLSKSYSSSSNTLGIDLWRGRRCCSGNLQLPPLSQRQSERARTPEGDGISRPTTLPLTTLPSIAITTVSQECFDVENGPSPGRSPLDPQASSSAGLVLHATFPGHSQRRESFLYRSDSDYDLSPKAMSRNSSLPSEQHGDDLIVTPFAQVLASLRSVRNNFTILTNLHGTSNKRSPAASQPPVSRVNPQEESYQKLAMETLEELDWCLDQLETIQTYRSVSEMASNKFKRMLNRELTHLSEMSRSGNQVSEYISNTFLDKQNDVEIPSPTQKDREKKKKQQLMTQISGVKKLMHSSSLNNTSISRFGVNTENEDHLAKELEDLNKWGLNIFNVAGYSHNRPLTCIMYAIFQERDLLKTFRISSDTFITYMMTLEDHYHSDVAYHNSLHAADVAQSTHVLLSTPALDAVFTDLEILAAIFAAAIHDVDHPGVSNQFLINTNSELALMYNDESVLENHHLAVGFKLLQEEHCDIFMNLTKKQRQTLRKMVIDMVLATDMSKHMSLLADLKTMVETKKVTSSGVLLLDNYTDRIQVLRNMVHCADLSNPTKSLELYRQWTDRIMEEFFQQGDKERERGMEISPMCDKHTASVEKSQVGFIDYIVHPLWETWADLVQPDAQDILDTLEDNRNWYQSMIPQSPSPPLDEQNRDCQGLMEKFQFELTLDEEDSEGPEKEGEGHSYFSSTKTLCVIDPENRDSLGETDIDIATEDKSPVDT
Summary of the method: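 The readout is membrane depolarisation from a cAMP-sensing CNG channel, detected with a potential dye at ex 535/em 590. Cells were HEK293-derived (endogenous PDE-IV) at 1000 cells/well, titrated up to 22.9 uM final.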

[5] = target: Ubiquitin carboxyl-terminal hydrolase 1 (Homo sapiens) (UniProt O94782); assay: Inhibitors of USP1/UAF1: Pilot qHTS (AID 504865); further: potency means the concentration at half of the fitted maximal effect; nearly all actives have a fitted effect of over 35% in size
Summary of the method: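 Enzyme-free wells gave the negative control, while test wells held 1nM USP1/UAF1 preincubated with compound for 15 min at room temperature. Ub-Rho at 150nM final started the reaction, and fluorescence at 480/540 nm was recorded kinetically.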

[6] = target: DNA dC->dU-editing enzyme APOBEC-3G (Homo sapiens) (UniProt Q9HC16); assay: qHTS for inhibitors of Vif-A3G interactions: Validation (AID 588379); further: 0% is about no effect
Sequence of DNA dC->dU-editing enzyme APOBEC-3G (Homo sapiens) (Q9HC16 whole entry, looked up): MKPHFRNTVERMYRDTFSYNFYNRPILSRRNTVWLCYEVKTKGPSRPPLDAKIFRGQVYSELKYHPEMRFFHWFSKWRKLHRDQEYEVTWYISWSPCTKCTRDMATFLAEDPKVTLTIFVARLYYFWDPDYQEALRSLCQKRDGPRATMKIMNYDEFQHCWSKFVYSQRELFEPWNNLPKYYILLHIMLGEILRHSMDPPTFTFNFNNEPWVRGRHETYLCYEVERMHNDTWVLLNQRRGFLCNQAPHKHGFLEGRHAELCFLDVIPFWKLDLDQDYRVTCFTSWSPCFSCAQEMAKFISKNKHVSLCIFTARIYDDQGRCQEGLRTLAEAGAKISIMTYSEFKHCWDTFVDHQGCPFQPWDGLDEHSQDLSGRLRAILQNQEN
Summary of the method: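 HeLa cells stably expressing Vif and A3G-eYFP, 700 cells/well, incubated overnight at 37 deg C, then exposed to compound overnight at 37 deg C. Inhibition of Vif-mediated degradation read as increased yellow fluorescence (Ex 488/Em 500-530) by laser-scanning cytometry.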

Furin (Homo sapiens) = Furin (Homo sapiens) (UniProt P09958); assay: Furin counterscreen qHTS for Zika virus inhibitors (AID 1347149);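 further: purified recombinant full-length human furin enzyme at 5 nM; fluorescence gain from furin cutting a BOC-RVRR-AMC peptide substrate over 15 min; top concentration of the series differs between compounds; plate controls were no-inhibitor control for no effect and no-enzyme control for full effect; nearly all actives have a fitted effect of over 70% in size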
Sequence of Furin (Homo sapiens) (P09958 whole entry, looked up): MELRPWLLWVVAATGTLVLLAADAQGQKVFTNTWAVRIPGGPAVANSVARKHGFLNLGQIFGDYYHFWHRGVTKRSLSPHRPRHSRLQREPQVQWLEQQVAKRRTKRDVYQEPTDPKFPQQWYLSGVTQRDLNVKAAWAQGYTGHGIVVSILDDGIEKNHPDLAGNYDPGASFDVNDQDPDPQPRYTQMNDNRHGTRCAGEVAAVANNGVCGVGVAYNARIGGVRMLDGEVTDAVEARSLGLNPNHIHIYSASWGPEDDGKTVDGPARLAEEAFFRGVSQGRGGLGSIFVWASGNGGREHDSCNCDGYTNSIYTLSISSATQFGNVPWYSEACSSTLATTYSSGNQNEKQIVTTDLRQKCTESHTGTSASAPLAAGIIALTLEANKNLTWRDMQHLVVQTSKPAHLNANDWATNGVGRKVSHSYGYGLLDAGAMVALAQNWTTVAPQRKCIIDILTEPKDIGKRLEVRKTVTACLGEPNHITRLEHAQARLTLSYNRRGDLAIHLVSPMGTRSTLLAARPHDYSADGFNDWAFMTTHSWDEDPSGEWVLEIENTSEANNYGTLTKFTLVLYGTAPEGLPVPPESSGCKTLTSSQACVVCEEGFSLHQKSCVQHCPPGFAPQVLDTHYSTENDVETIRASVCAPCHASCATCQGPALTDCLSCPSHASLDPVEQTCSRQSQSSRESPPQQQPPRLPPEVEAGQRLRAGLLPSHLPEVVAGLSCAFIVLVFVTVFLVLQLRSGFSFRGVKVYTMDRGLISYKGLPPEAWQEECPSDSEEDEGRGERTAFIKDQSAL
Summary of the method: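 Fluorogenic cleavage of BOC-RVRR-AMC (2 microM final, Km ~15 µM) was monitored (ex 340, em 450 nm) at 37C after 15 min RT preincubation of 5 nM furin with compounds in HEPES pH 7.0 buffer with CaCl2 and Triton X-100. Percent inhibition was fitted to a 4-parameter Hill curve.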

[7] = test system: Zika virus NS2B-NS3 protease (linked construct); assay: Confirmatory screen NINDS AMC qHTS for Zika virus inhibitors (AID 1347152); further: nearly all actives have a fitted effect of over 70% in size; further: potency means the concentration at half of the fitted maximal effect;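 on activity change, negative = inhibition: AMC fluorescence gain from cleaved Bz-Nle-KRR-AMC substrate over 15 min; top concentration of the series differs between compounds; 0% = no-inhibitor control and -100% = no-enzyme control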
Summary of the method: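 Concentration-response confirmation used the NINDS linked protease (NS2B hydrophilic domain joined to NS3 protease domain), 1 nM, with a 15-min compound preincubation. Substrate, Nle-KRR-AMC at 10 microM, was read by UV fluorescence before and after 15 min.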

[8] = test system: Zika virus NS2B-NS3 protease (unlinked complex); assay: Confirmatory screen GU AMC qHTS for Zika virus inhibitors (AID 1347153); further: nearly all actives have a fitted effect of over 70% in size
Summary of the method: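 Fluorescence change (ex 340/em 450 nm) over 15 min, ~20% substrate conversion, normalized to no-inhibitor and no-enzyme controls, then Hill-fitted. Unlinked protease at 25 nM; AMC peptide 10 µM.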

[9] = test system: Zika virus NS2B-NS3 protease; assay: Primary screen GU AMC qHTS for Zika virus inhibitors (AID 1347154); further: potency means the concentration at half of the fitted maximal effect; nearly all actives have a fitted effect of over 70% in size
Summary of the method: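 Fluorogenic AMC-substrate cleavage by noncovalent NS2B-NS3 protease complex (25 nM, pH 8.0 Tris buffer with Tween 20) followed for 15 minutes at room temperature (~20% conversion). Percent inhibition from ex340/em450 signal change, fitted by 4-parameter Hill equation.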

[10] = Confirmatory screen NINDS Rhodamine qHTS for Zika virus inhibitors (AID 1347161); further: nearly all actives have a fitted effect of over 60% in size; further: potency means the concentration at half of the fitted maximal effect;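 on activity change, negative = inhibition: purified Zika NS2B-NS3 protease with linked NS2B cofactor domain and Rhodamine110 peptide substrate; plate controls were no-inhibitor control for no effect and no-enzyme control for full effect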
Summary of the method: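 Purified linked NS2B-NS3 protease (NS2B hydrophilic domain joined to NS3 protease by flexible linker), 25 nM in 10 mM Tris-HCl pH 8.0, 0.01% Tween 20. Compounds titrated, 15 min preincubation at room temperature; 1.5 microM Rhodamine110 substrate, FITC fluorescence change over 15 min.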

[11] = Vero cells viability qHTS for Zika virus inhibitors (AID 1347167); further: on the % scale 0 is the no-effect control and ±100 the full control effect
Summary of the method: (§1)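 Compounds were tested in concentration series on cells grown in DMEM containing 4% FBS. After 24 to 48 hours, cellular ATP was measured by luminescence with CellTiter Glo.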

[12] = HepG2 cells viability qHTS for Zika virus inhibitors (AID 1347168); further: on the % scale 0 is the no-effect control and ±100 the full control effect
Summary of the method: as §1

[13] = Primary qHTS for small molecule stabilizers of the endoplasmic reticulum resident proteome: Secreted ER Calcium Modulated Protein (SERCaMP) assay (AID 1508630); further: on the % scale 0 is the no-effect control and ±100 the full control effect
Summary of the method: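 GLuc-SERCaMP-expressing SH-SY5Y cells, pretreated 16 h with compound, are challenged with thapsigargin to empty ER calcium stores; after 4 h, coelenterazine is added directly to the medium and luminescence is imaged.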

[14] = target: Rap guanine nucleotide exchange factor 3 (Homo sapiens) (UniProt O95398); assay: Confirmatory qHTS for antagonist of cAMP-regulated guanine nucleotide exchange factor 3 (EPAC1) (AID 1645880); further: potency means the concentration at half of the fitted maximal effect; nearly all actives have a fitted effect of over 55% in size
Sequence of Rap guanine nucleotide exchange factor 3 (Homo sapiens) (O95398 whole entry, looked up): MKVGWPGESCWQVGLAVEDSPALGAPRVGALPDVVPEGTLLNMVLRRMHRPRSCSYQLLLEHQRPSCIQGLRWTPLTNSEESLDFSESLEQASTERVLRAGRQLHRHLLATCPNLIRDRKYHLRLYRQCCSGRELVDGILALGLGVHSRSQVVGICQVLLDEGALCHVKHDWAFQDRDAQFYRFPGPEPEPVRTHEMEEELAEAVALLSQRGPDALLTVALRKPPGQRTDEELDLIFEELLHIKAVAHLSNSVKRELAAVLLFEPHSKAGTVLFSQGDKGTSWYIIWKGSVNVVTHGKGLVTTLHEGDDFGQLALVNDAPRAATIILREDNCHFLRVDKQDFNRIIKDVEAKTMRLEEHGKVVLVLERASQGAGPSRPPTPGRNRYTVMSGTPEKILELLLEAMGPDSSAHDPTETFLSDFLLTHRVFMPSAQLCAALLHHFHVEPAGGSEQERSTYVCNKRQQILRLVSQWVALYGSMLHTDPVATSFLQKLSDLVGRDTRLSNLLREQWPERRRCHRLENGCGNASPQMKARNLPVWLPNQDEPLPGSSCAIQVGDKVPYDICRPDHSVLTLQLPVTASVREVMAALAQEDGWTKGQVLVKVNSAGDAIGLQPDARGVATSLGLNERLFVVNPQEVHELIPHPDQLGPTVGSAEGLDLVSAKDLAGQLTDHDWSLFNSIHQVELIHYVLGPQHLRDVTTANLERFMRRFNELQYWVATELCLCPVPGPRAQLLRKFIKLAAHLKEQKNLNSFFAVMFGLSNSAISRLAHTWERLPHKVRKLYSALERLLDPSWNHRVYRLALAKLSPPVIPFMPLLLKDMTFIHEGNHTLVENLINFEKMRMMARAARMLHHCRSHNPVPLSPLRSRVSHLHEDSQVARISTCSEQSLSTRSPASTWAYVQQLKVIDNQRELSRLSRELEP
Summary of the method: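 Nucleotide exchange uses 100 nM EPAC1, 250 nM RAP1B-BODIPY-GDP and 50 uM GDP, with compounds in a concentration-titration series. After 5 min at room temperature, fluorescence (480 nm ex/540 nm em) is read every 5 min for 30 min. Data are normalized to control ATA and DMSO.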

[15] = target: Rap guanine nucleotide exchange factor 3 (Homo sapiens) (UniProt O95398); assay: Confirmatory qHTS for agonist of cAMP-regulated guanine nucleotide exchange factor 3 (EPAC1) (AID 1645881);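 further: EPAC1 catalysed release of BODIPY-GDP from Rap1B seen as fluorescence loss; 100% = effect of cAMP agonist control; nearly all actives have a fitted effect of over 75% in size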
[16] = target: Rap guanine nucleotide exchange factor 4 (Homo sapiens) (UniProt Q8WZA2); assay: Confirmatory qHTS for agonist of cAMP-regulated guanine nucleotide exchange factor 4 (EPAC2) (AID 1645884);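 further: nucleotide exchange releases bodipy-GDP from Rap1 and this lowers its fluorescence; on the % scale 0 is the no-effect control and ±100 the full control effect; nearly all actives have a fitted effect of over 65% in size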
Sequence of Rap guanine nucleotide exchange factor 4 (Homo sapiens) (Q8WZA2 whole entry, looked up): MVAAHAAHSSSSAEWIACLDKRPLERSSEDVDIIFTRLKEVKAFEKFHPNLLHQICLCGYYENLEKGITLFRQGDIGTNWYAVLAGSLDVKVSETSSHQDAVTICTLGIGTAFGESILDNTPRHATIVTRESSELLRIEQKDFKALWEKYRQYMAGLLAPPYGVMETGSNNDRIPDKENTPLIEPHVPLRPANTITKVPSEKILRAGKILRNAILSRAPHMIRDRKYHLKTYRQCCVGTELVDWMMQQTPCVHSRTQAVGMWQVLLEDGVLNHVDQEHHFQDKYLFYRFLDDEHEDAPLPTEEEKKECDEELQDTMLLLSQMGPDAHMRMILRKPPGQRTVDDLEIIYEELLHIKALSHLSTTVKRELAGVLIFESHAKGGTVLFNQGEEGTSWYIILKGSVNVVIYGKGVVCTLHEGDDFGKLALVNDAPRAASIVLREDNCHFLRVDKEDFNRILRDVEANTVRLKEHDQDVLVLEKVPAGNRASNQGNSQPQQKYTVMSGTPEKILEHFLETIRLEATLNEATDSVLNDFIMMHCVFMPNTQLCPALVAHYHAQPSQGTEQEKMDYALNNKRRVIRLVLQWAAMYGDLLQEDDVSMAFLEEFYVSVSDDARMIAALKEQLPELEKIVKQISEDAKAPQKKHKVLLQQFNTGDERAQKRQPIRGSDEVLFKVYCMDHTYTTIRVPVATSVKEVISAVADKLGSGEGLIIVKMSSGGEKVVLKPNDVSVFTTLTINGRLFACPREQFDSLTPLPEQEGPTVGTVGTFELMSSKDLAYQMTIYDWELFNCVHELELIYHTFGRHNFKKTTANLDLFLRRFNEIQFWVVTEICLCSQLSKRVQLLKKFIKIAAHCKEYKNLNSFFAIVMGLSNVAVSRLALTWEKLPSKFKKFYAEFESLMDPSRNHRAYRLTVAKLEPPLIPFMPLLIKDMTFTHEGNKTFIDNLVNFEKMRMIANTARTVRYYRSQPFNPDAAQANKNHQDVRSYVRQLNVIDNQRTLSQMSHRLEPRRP

[17] = target: Rap guanine nucleotide exchange factor 4 (Homo sapiens) (UniProt Q8WZA2); assay: Confirmatory qHTS for antagonist of cAMP-regulated guanine nucleotide exchange factor 4 (EPAC2) (AID 1645885); further: potency means the concentration at half of the fitted maximal effect; nearly all actives have a fitted effect of over 25% in size
[18] = test system: Zika virus NS2B-NS3 protease (unlinked); assay: Optimization of GU AMC qHTS for Zika virus inhibitors: Unlinked NS2B-NS3 protease assay (AID 1347151);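 further: 0% = no-inhibitor control and -100% = no-enzyme control; nearly all actives have a fitted effect of over 80% in size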
Summary of the method: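 In this qHTS, compounds acted on 25 nM unlinked Zika NS2B–NS3 in pH 8.0 Tris/Tween buffer. Cleavage of an AMC peptide ran 15 min at room temperature, to about 20% conversion.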

[19] = Tertiary RLuc qRT-PCR qHTS assay for Zika virus inhibitors (AID 1347169); further: potency means the concentration at half of the fitted maximal effect; nearly all actives have a fitted effect of over 55% in size
Summary of the method: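 Inhibition of ZIKV-RLuc replication in Vero cells, read as Renilla luminescence 1-1.5 hrs after live-cell substrate addition, following 48-72 hrs infection at MOI 1-2 in presence of compound.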

[20] = target: Lysosomal acid glucosylceramidase (Homo sapiens) (UniProt P04062); assay: Glucocerebrosidase-p2 (AID 348; in the data active means potency below about 10 µM; further: potency means the concentration at half of the fitted maximal effect); settings: purified GBA, blue fluorogenic substrate, 40 min
Summary of the method: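 Compounds titrated from 0.6 nM upwards against 0.2 nM enzyme in pH 5.9 citric acid/KH2PO4, taurocholate, tween-20; blue fluorogenic substrate 80 uM, 40 min room temperature, stopped and read Ex 365/Em 440 for AC50.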

[21] = AP1 Signaling Pathway (AID 357; active means well fitted curve in either direction with a large enough effect, not every such curve was filed as active; further: on the % scale 0 is the no-effect control and ±100 the full control effect); settings: ME-180 AP-1-bla reporter, EGF-induced, beta-lactamase ratio, 5 h; at 7.69 µM (top of the series)
Summary of the method: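 ME-180 cells with beta-lactamase reporter under AP-1 response element, stimulated with EC50 EGF; compounds tested in titration series, 5 h at 37 °C. CCF4 substrate added 2.5 h at room temperature; 460/530 nm emission ratio gave %activity and AC50.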

[22] = ZIKV-mCherry secondary qHTS for Zika virus inhibitors (AID 1347158); further: top concentration of the series differs between compounds
Summary of the method: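 After overnight seeding at 37 °C, Vero cells receive compound and then ZIKV-mCherry (MOI 1). Following 48-72 h infection, cells are fixed, counterstained with Hoechst, and imaged; percent infected cells is derived from an mCherry intensity cut-off of 450 RFU.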

[23] = test system: Zika virus NS2B-NS3 protease (linked); assay: 384 well plate NINDS AMC confirmatory qHTS for Zika virus inhibitors (AID 1347163);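 further: linked protease at 5 30 or 60 nM final depending on run; fluorescence of AMC released from Ac-VKTGKR-AMC peptide cleaved by the protease; top concentration of the series differs between compounds; 0% = no-inhibitor control and -100% = no-enzyme control; nearly all actives have a fitted effect of over 50% in size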
Summary of the method: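 Linked protease 5/30/60 nM final; cpds up to 1 mM final, ~15 min preinc. Substrate Ac-VKTGKR-AMC 30 microM final. RT, dark, 25 min; FI ex 355/em 460; normalized to no-enzyme/no-inhibitor ctrls.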

[24] = test system: Zika virus NS2B-NS3 protease (linked construct); assay: 384 well plate NINDS Rhodamine confirmatory qHTS for Zika virus inhibitors (AID 1347164); further: potency means the concentration at half of the fitted maximal effect; nearly all actives have a fitted effect of over 65% in size
Summary of the method: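 Cleavage of Ac-LKRR-Rhodamine 110 (10 microM final) by linked protease (final 5, 30 or 60 nM) was followed as fluorescence at 485/538 nm after 25 min, room temperature, dark. Compounds preincubated ~15 min.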

CC1(COc2ccc(C[C@H]3SC(=O)NC3=O)cc2)CCCCC1
inactive: Potency [1] > 46 µM | Potency [2] > 46 µM | Potency [3] | Potency [4] | Potency [6] | Potency (Furin (Homo sapiens)) | Potency [11] | Potency [12] | Potency [13] | outcome [15] | outcome [16]
active: Potency [5] 79.4 µM | Potency [7] 19.2 µM | Potency [8] 21.5 µM | Potency [9] 11.9 µM | Potency [10] 4.4 µM | Potency [14] 55.9 µM | Potency [17] 49.4 µM

CCOc1ccc(C2C(=O)N(C3CCCCCC3)CC(=O)N2CCc2ccc(Cl)cc2)cc1OC (stereo not drawn)
active: Potency [19] 18.6 µM
inactive: Potency (Furin (Homo sapiens)) | Potency [18] | Potency [11] | Potency [12]

Cc1c2ccccc2c(CSC(=N)N)c2ccccc12
active: Potency [20] 1.39 µM | Potency [9] 21.2 µM
inactive: activity change, negative = inhibition [21] -16.8% | Potency [1] > 46 µM | Potency [2] > 9.22 µM | activity change, negative = inhibition [3] 27.8% [at 11.4 µM] | Potency [4] | Potency (Furin (Homo sapiens)) | Potency [7] | Potency [8] | Potency [10] | Potency [11] | Potency [13]

O=[S+]([O-])([O-])c1ccc2c(c1)cc([S+](=O)([O-])[O-])c1nn(-c3ccc(/C=C/c4ccc(-n5nc6c([S+](=O)([O-])[O-])cc7cc([S+](=O)([O-])[O-])ccc7c6n5)cc4[S+](=O)([O-])[O-])c([S+](=O)([O-])[O-])c3)nc12
inactive: Potency (Furin (Homo sapiens)) | Potency [22] | Potency [23]
active: Potency [7] 49.4 µM | Potency [8] 49.4 µM | Potency [24] 11.2 µM | Potency [19] 6.58 µM
